Results from PubChem BioAssay AID2216 (Broad Institute, 2009).
Among all 300,000 compounds or so, about 3,300 (1.1%) were called active. Not shown: some 6% with an inconclusive outcome.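 Rule for the calls: active = more than half of the replicate wells show a fall in the fluorescence ratio signal beyond about 16% (limit read from the data, passing the limit was not always enough); inconclusive = exactly half of the replicate wells pass the set limit; inactive = fewer than half of replicates pass the limit.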 The full list was thinned out, with actives kept by preference.

Test system: Ran GTPase (GTP-bound) - importin-beta complex
Test: inhibitors of RanGTP-importin-beta interaction, primary screen, biochemical, FRET, CFP-Ran, YFP-importin-beta, homogeneous (AID 2216);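 note: 0% = DMSO wells and 100% = Ran loaded with GDP instead of GTP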
Settings: cell-free CFP-Ran/YFP-importin-beta FRET ratio; active compounds read high; concentration not given here

inhibition, inactive:
O=C(NCC1(N2CCCCC2)CCCCC1)c1ccc(NS(=O)(=O)c2ccc(F)cc2)cc1 -1.33%
COc1ccc(Cc2nnc(SCC(=O)N(c3ccccc3)C(C)C)n(N)c2=O)cc1 -2.45%
O=C(COC(=O)CNS(=O)(=O)c1ccc(F)c(F)c1F)NC1CCCC1 -1.07%
CCS(=O)(=O)Nc1cc(C(=O)OC)ccc1C(=O)OC 4.57%
CC(=O)c1ccc(S(=O)(=O)NC2CC(=O)N(c3ccc4c(c3)OCCO4)C2)cc1 (stereo not given) -0.763%
O=c1c(-c2ccccc2)coc2cc(O)ccc12 -0.924%
COc1cccc(N2CC(NC(=O)c3ccc4ccccc4c3)CC2=O)c1 (stereo not given) -1.06%
Cc1ccccc1N/N=C/c1ccc(N2CCOCC2)cc1 1.62%
COc1cc(SC)ccc1C(=O)Nc1cc(C)ccn1 -5.84%
Cc1ccc(-c2csc(NC(=O)C3=COCCO3)n2)cc1C 2.13%
Cc1ccnc(NC(=O)c2ccco2)n1 -1.58%
O=C(CN1CCOCC1)Nc1c(-c2ccccc2)c2cc(Br)ccc2[nH]c1=O -3.33%
Cc1ccc(-n2c(SCC(=O)N3CCC(C(=O)O)CC3)nc3ccccc3c2=O)cc1C -0.912%
Cc1ccc(S(=O)(=O)n2cccc2CO)cc1 -0.413%
COc1ccc(Nc2nc(NCc3ccco3)nc(N/N=C/c3ccccc3Cl)n2)cc1 -0.0694%
O=C(CSc1ccccn1)N1CCN(S(=O)(=O)c2ccc(Cl)cc2)CC1 -1.48%
O=C1C=C(c2ccccc2)CCC1 3.08%
COc1ccc2cc(C(=O)C3CCCN(C(=O)c4sc(C)nc4C)C3)ccc2c1 (stereo not given) 0.445%
CCC(C)N(C(=O)COC(=O)c1nc(Cl)ccc1Cl)C1CCS(=O)(=O)C1 (stereo not given) 7.73%
CCN(CC)C(=O)c1sc(NC(=O)c2ccco2)c(C#N)c1C 5.09%
Cc1cc2c(cc1C)NC(c1ccccn1)C1=C(CC(C)(C)CC1=O)N2 (stereo not given) -3.07%
COc1ccc(C(C#N)(CC(=O)O)c2cnccn2)cc1OC (stereo not given) 5.73%
COc1ccc(NC(=O)CCC(=O)N2CCN(S(=O)(=O)c3ccc(C)cc3)CC2)c(OC)c1 2.41%
CCN(CC(=O)Nc1ccc(S(=O)(=O)N2CCCC2)cc1)CC(=O)Nc1cccc(OC)c1 4.35%
CC(OC(=O)CNC(=O)c1ccc(Cl)c([N+](=O)[O-])c1)C(=O)NCc1ccco1 (stereo not given) 5.87%
CC(=O)Nc1ccc(NC(=O)CS(=O)(=O)c2cn(CC(=O)N3CCCCC3)c3ccccc23)cc1 -0.901%
C=CCOc1cccc(C2C(C(=O)c3ccc(C)o3)=C(O)C(=O)N2c2nnc(C)s2)c1 (stereo not given) -5.03%
Cc1ccc(S(=O)(=O)NCC(=O)N2CCN(c3ccccn3)CC2)cc1 -4.7%
COc1ccc(N2CCN(C(=O)COC(=O)c3cccc(S(=O)(=O)Nc4ccccc4OC)c3)CC2)cc1 -1.93%
COc1ccc2oc(C(=O)N(CC(C)C)C3CCS(=O)(=O)C3)c(C)c2c1 (stereo not given) -2.12%
Cn1cncc1COC(=O)c1ccc(Cl)cc1 0.688%
c1ccc(C[C@H]2CNCCN2CCC23CC4CC(CC(C4)C2)C3)cc1 3.71%
Cn1cnnc1SCc1nnc(-c2ccccc2Br)o1 2.51%
N#CCN(C(=O)COC(=O)C1CC2CCCC(C1)C2=O)c1ccccc1 (stereo not given) -5.07%
Cc1ccc(NC(=O)COc2ccc(/C=C3/NC(=O)NC3=O)cc2)cc1 -1.54%
CCCc1cc(=O)oc2c(C)c(OC(C)C(=O)NCC(O)c3ccccc3)ccc12 (stereo not given) 1.81%
CCN(CC(=O)Nc1c(F)cccc1F)C(=O)C1CCC1 0.154%
COc1ccc(CCNC(=O)c2ccccc2OCc2ccccc2)cc1 2.59%
Cc1ccc(S(=O)(=O)CC(=O)Nc2sc(C)c(C)c2C(N)=O)cc1 1.11%
COc1ccc(NC(=O)CN(C)C(=O)c2cccc(S(=O)(=O)N3CCN(c4ccccc4)CC3)c2)cc1 5.36%
CCOC(=O)N1CCN(Cc2nnc(-c3ccccc3Cl)o2)CC1 -2.66%
CCOC(=O)C1(Cc2cccc(OC)c2)CCN(C(C)COC)CC1 (stereo not given) 7.78%
CCCNC(=O)c1ccc(N2CCC3(CC2)CC(c2cccc(Br)c2)=NO3)c(NC(=O)c2ccco2)c1 -1.47%
COc1ccc(NC(=O)CN(C)C(=O)Cc2coc3cc(C)c(C)cc23)cc1 0.0585%
C/C(=N\NC(=O)CC(C)C)c1c(C(F)(F)F)[nH]n(-c2nc3ccccc3s2)c1=O 4.64%
CCCCN1C(N)=NC[C@@H]1CC1CCCCC1 0.418%
CCCCn1c(N)c(N(CC(C)C)C(=O)c2ccc(-n3c(C)ccc3C)cc2)c(=O)[nH]c1=O 2.98%
CCOC(=O)c1c(C)oc2ccc(OCC(=O)N(CC)CC)cc12 -3.75%
O=C(CSc1ccc(-c2ccc(-n3cccn3)cc2)nn1)Nc1ccc([N+](=O)[O-])cc1 -0.399%
N#CC1=C(N)C(C#N)(C#N)[C@H](c2ccsc2)[C@H]2COCC=C12 -27%
Cc1nc(Nc2ccc3c(c2)OCCO3)c2nnn(Cc3ccccc3Cl)c2n1 3.56%
CCCc1cc(=O)oc2c(C)c(OCC(=O)NCc3ccccn3)ccc12 0.0468%
Cc1ccn2c(=O)nc(SCC(=O)NCc3ccc4c(c3)OCO4)nc2c1 -2.18%
O=S(=O)(NCCCc1ccccc1)c1ccc(Br)cc1 -1.87%
COc1ccc(C2CC(c3cccs3)=NN2C(=O)CSc2nncs2)cc1OC (stereo not given) -2.68%
Cc1cc(O)cc(O)c1C(=O)Cc1cnn(-c2ccccc2)c1 0.165%
CCCCN1C(N)=NC[C@@H]1Cc1ccccc1 -2.74%
O=C(COC(=O)Cn1[nH]c(=O)c2ccccc2c1=O)Nc1c(Cl)cccc1C(F)(F)F 0.554%
CC(=O)Nc1ccc(-c2nc3ccccc3o2)cc1 -2.08%
COc1cccc(NC(C)=[N+](C)CCNS(=O)(=O)c2ccc(Cl)cc2)c1 -6.06%
COc1cccc(C(=O)OCc2cc(=O)oc3c(C)c(C)ccc23)c1OC -2.35%
Cc1ccc2[nH]c3c(c2c1)CN(C(=O)CN1CCN(c2ccccc2)CC1)CC3 -23.4%
CC(C)(C)c1ccc(C(=O)NCc2ccco2)cc1 -1.24%
COc1ccc(CCNc2cc(N3CCN(C(=O)c4ccccc4OC)CC3)ccc2[N+](=O)[O-])cc1OC 3.89%
COc1cnn(-c2ccc([N+](=O)[O-])cc2)c(=O)c1Cl 9.19%
O=S(=O)(NCCNS(=O)(=O)c1ccccc1)c1ccccc1 1.2%
Cc1cc(O)c(Sc2ccccc2)c(=O)o1 -1.75%
Cc1nc2ccccc2c(=O)n1-c1ccc(F)c(NC(=O)c2cccs2)c1 7.77%
COc1ccc(-c2csc3ncnc(N4CCN(S(=O)(=O)c5cccc(F)c5)CC4)c23)cc1 -3.81%
O=C(Oc1ccc(-c2nnco2)cc1)c1ccc(F)c(S(=O)(=O)N2CCOCC2)c1 1.51%
O=C(CN1C(=O)CC(c2ccccc2)S(=O)(=O)c2ccccc21)NC1CCCC1 (stereo not given) 0.0598%
CCOc1ccc(C(=O)NCCCN2CCCC2=O)cc1 3%
CC1CCN(c2ccc(-c3ccc(NC(=O)c4ccco4)cc3)nn2)CC1 0.987%
COC(=O)c1cccc(NS(C)(=O)=O)c1 3.63%
Cc1ccc(C(=O)NC(=S)NCCN2CCOCC2)cc1 -2.12%
O=C(NCc1ccc(Cl)cc1)C(=O)NCC1CCCN1S(=O)(=O)c1cccs1 (stereo not given) -0.323%

inhibition, active:
C/C(=N\N)c1c(-c2ccccc2)c2cc(Br)ccc2[nH]c1=O 21.4%
CCCn1nc(NC(=O)C(C)C)c2cc3cc(OC)ccc3nc21 57.9%
Cc1ccc2nc3c(cc(C(=O)NCCc4ccccc4)c(=N)n3CC3CCCO3)c(=O)n2c1 (stereo not given) 182%
COc1ccc(C2CC(c3cccs3)=NN2c2nc(C)c(C(C)=O)s2)cc1OC (stereo not given) 89.5%
CC(C)Cn1c(N)c(C(=O)NCc2cccs2)c2nc3ccccc3nc21 73.8%
Cc1cc(C)c2nc3nc(C)cc(C)c3c(N)c2c1 123%
O=C(Nc1ccc2sc3ccccc3c(=O)c2c1)c1ccccc1Cl 97.7%
CCCc1ccc(-c2c(C)sc(NC(=O)c3ccnn3C)c2C#N)cc1 69.5%
CCOC(=O)C1(Cc2cccc(OC)c2)CCN(Cc2csc(C(C)=O)c2)CC1 33.4%
COc1cc(/C=N\Nc2ccc([N+](=O)[O-])cn2)ccc1OCC(=O)O 69.7%
COc1ccc(C2C3=C(CCCC3=O)N(CC(=O)O)C3=C2C(=O)CCC3)cc1 61.1%
Cn1c2ccccc2c(=O)c2c(O)cccc21 19.5%
Cc1cccc2cc(C#N)c(N3CCCC3)nc12 39.6%
CCOc1ccc2nc(N3CCCN(C(=O)Nc4ccccc4C)CC3)c(C#N)cc2c1 119%
CCOc1ccccc1C1C(C(=O)OC)=CN(C)C=C1C(=O)OC 118%
CCN(CC)c1nc(-c2ccccc2)cc(C(F)(F)F)c1C#N 25.9%
CCCCCCc1cc2cc(-c3nnc(-c4ccccc4)o3)c(=O)oc2cc1O 161%
CCn1nc(NC(=O)c2ccco2)c2cc3ccc(C)cc3nc21 23.1%
Cc1ncc(CO)c(/C=N/NC(=O)c2cccc(S(=O)(=O)N3CCCC3)c2)c1O 38.4%
